# Screening data from PubChem BioAssay.
# TbPYK inhibitor: qHTS of Trypanosoma Brucei Inhibitors; pyruvate kinase (Trypanosoma brucei), Q57TT1; TbPYK enzyme, Kinase-Glo Plus ATP luminescence, 45 min; Potency, µM (top dose mostly 76.8 µM), for inactives: top-dose activity, negative = inhibition, most hits filed as inhibitors; actives 0.12% (n = 410,000); AID 624173, 2012; further: nearly all actives have a fitted effect of over 50% in size
#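 TbPYK + substrate in 50 mM TEA pH 7.2, 100 mM KCl, 10 mM MgCl2, 0.05% BSA, 0.01% Tween-20; cpd pinned; ADP 130 uM final; 45 min RT; Kinase-Glo Plus 10 min; luminescence endpoint.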
# Sm TGR inh: qHTS Assay for the Inhibitors of Schistosoma Mansoni Peroxiredoxins; Potency, µM (titrated, usually from 114 µM), for the others: at the top dose activity change, negative = inhibition, most hits filed as inhibitors; actives 3% (n = 360,000); Schistosoma mansoni thioredoxin glutathione reductase (TGR), Q962Y6; purified TGR, DTNB reduction, TNB absorbance 405 nm; further: nearly all actives have a fitted effect of over 60% in size
#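 Kinetic colorimetric format: TGR-catalysed, NADPH-driven DTNB reduction monitored via TNB absorbance. Enzyme dispensed at 20 nM; compound exposure 15 min at room temperature before reaction start.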
# AMA1 RON2 block: qHTS for Inhibitors of AMA1-RON; Towards Development of Antimalarial Drug Lead: Primary Screen; Plasmodium falciparum AMA1 (3D7) - RON2 peptide interaction; AlphaScreen AMA1-biotinylated RON2 peptide binding; Potency, µM (highest dose often 58.2 µM), for the others: top-dose activity change, negative = inhibition, most hits filed as inhibitors; actives 0.2% (n = 360,000);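 further: 0% = vehicle wells and -100% = peptide control; nearly all actives have a fitted effect of over 45% in size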
#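 AMA1 (3D7) with his tag at 25 nM final met compounds first, then biotinylated RON2 peptide at 25 nM; detection used donor plus acceptor beads, 10 µg/mL apiece, read by AlphaScreen after 30 min at room temperature.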
# LmPK inh: qHTS Assay for Inhibitors of Leishmania Mexicana Pyruvate Kinase (LmPK); Q27686; AID 1721, 2009; Potency, µM (top dose mostly 57.5 µM), for the others: top-dose activity change, negative = inhibition, most hits filed as inhibitors; purified LmPK, Kinase-Glo ATP luminescence, 1 h; actives 0.37% (n = 290,000)
# Target sequence (Q27686 whole entry, looked up): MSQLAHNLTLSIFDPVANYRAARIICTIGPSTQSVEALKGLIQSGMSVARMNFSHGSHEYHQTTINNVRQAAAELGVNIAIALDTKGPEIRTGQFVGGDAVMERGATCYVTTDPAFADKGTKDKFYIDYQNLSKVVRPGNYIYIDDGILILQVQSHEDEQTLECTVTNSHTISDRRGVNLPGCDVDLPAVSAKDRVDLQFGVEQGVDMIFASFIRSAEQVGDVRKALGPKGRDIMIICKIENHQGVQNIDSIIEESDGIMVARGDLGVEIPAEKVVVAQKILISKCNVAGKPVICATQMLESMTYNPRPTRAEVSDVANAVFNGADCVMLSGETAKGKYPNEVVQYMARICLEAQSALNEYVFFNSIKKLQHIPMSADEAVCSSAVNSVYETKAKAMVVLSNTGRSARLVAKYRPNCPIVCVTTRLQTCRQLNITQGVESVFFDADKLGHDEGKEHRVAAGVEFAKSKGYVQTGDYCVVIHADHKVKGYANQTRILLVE
#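 Purified LmPK (0.1 nM) converted ADP (0.1 mM) to ATP with PEP (0.5 mM) in imidazole buffer pH 7.2 with KCl and MgCl2, 1 h at room temperature. ATP was read by Kinase-Glo luminescence; data normalized to uninhibited and no-enzyme controls.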
# RE007 growth inh: qHTS Assay for Inhibitors of the HIV-1 protein Vpr; S. pombe RE007 Vpr strain, BacTiter-Glo ATP luminescence, 24 h; Potency, µM (titrated, usually from 92.2 µM), inactives show top-dose activity change, negative = less growth, hits mostly inhibitors; actives 0.21% (n = 360,000); AID 651644, 2012; active means well fitted falling curve with a large enough effect; inconclusive means small, poorly fitted or top-dose-only effect; inactive means no such curve, though single readings can be large or run the other way; further: nearly all actives have a fitted effect of over 50% in size
#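 Fission yeast RE007 carrying one integrated HIV-1 vpr copy, seeded at OD 0.01 in PMG+AL medium with 23 nL pinned compound. Grown 24 h at 30 degrees; viability read by BacTiter-Glo luminescence after 5 min.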
# The depositor's hits bear a star; ? = inconclusive; · = no result shown; [ ] = another dose, or the depositor's remark. Compounds with a hit are over-represented: about 3.2% of the library has one in this group of screens. Unless noted, the call rests on the fitted dose curve; in most records, active means well fitted curve in the direction sought with a large enough effect; inconclusive means small, poorly fitted or top-dose-only effect, or another doubt; inactive means no such curve, though single readings can be large; an effect the other way counts as inactive or inconclusive. Unless noted, on the % scale 0 is the no-effect control and ±100 the full control effect; potency means the concentration at half of the fitted maximal effect.
SMILES,TbPYK inhibitor,Sm TGR inh,AMA1 RON2 block,LmPK inh,RE007 growth inh
CCn1nc(C)c(Br)c1C(=O)Sc1ccccc1Cl,-4%,8.9µM*,20%,-5%,-3%
O=C(CSc1nc2c([nH]c3ccccc32)c(=O)n1-c1cccc(Cl)c1)c1ccccc1,-8%,5%,·,·,·
CC(C)=NOc1cc(NC(=O)CCl)cc([N+](=O)[O-])c1,-11%,11µM*,-3%,7%,-23%
O=C1CCCCc2cc(O)c(O)cc21,-11%,·,66%,·,-10%
CCn1c(=NC(=O)CCS(=O)(=O)c2ccccc2)sc2cccc(OC)c21,1%,-6%,0%,3%,-13%
Cc1ccc(CNC(=O)Cn2ccn(-c3cc(C)cc(C)c3)c(=O)c2=O)cc1,-1%,1%,·,·,·
Cn1c(SCc2ccccc2Cl)nc(=O)c2c1NC(=O)CC2c1cc(F)ccc1F (centres undefined),-10%,1%,·,·,·
CCc1nnc(NS(=O)(=O)c2ccc(NC(=O)c3ccc(S(=O)(=O)N(CC)CC)cc3)cc2)s1,-1%,1%,7%,-1%,12%
O=C(Cc1ccc(Br)cc1)NC1CCCc2ccccc21 (centres undefined),5%,6%,7%,-4%,31%
CC(=O)Nc1ccc(NC(=O)c2cnn(-c3ccccc3)c2C2CCN(C(=O)OC(C)(C)C)CC2)cc1,-5%,5µM*,·,·,·
Cc1c(C(=O)N2CCC(C)CC2)c(S(=O)(=O)N2CCN(c3ccc(Cl)cc3)CC2)c(C)n1C,-4%,0%,·,·,·
Cc1cc(C)c(S(=O)(=O)Nc2ccc(O)cc2)cc1C,2%,-29%,-15%,5%,-3%
COc1cc(OC)cc(-c2sc3ccc(OC)cc3c2C#CCCO)c1,-13%,25µM*,-4%,·,-4%
CCN1CCN(CCCNC(=O)CS(=O)(=O)Cc2nc(-c3cccc(OC)c3)oc2C)CC1,2%,-17%,6%,1%,-2%
O=S(=O)(Nc1cc(Sc2cccc3cccnc23)c(O)c2ccccc12)c1ccc(F)cc1,?,3.5µM*,-13%,-7%,?
CN1/C(=C/c2cc[n+](C)c3ccccc23)C=Cc2ccccc21,-25%,-31%,-27%,?,10µM*
Clc1cccc(-c2ccc(CNCc3ccccn3)o2)c1,3%,13µM*,13%,2%,-10%
O=C(CSc1nccc(=O)[nH]1)N1N=C2/C(=C/c3ccco3)CCCC2C1c1ccco1 (centres undefined),0%,22µM*,-22%,1%,0%
Cc1ccc(N=C2NC(=O)/C(=C\c3ccco3)S2)cc1,-17%,-28%,-4%,3%,?
Cc1ccc(CSCc2ccc(C(=O)O)o2)cc1,-27%,?,3%,2%,3%
CCOc1ccc(/C(C)=N/N2C(=O)C(CC(=O)Nc3ccc(OC)cc3[N+](=O)[O-])SC2=Nc2cccc(C)c2C)cc1 (centres undefined),-13%,18µM*,-23%,4%,15%
CCN(c1ccc(NC(=O)c2cccc(S(=O)(=O)N3CCN(C)CC3)c2)cc1)C(C)C,16%,8.9µM*,?,-8%,1%
O=C(N/N=C/c1sc(=O)n(-c2ccccc2)c1Cl)c1ccccc1,3%,?,26%,?,-11%
CC1(C)CC(=O)C(C=Nc2cccnc2)=C(O)C1,0%,5%,6%,0%,?
COc1ccc(C2/C=C\CN(S(=O)(=O)/C=C/c3ccccc3)[C@H](Cc3ccccc3)C(=O)N2Cc2ccc(F)cc2)cc1 (some centres undefined),-15%,22µM*,-1%,-4%,3%
SMILES,TbPYK inhibitor,Sm TGR inh,AMA1 RON2 block,LmPK inh,RE007 growth inh
N#CC1=C2SCN(c3ccccc3)CN2C(=O)CC1c1ccccc1Cl (centres undefined),?,22µM*,-6%,2%,-11%
O=C(CCl)Nc1cn(-c2ccccc2)nc1-c1ccccc1,5%,18µM*,-5%,1%,-3%
CCc1nnc(NS(=O)(=O)c2ccc(NC(=S)NC(=O)c3ccc(OC)c(OC)c3)cc2)s1,-4%,40µM*,53%,0%,-9%
CN1Cc2sc(NC(=S)NC(=O)c3ccccc3)c(C#N)c2CC1(C)C,-11%,32µM*,-21%,-1%,-10%
Cc1cccc(OCC(=O)Nc2ccc(Cl)c(-c3nc4ncccc4o3)c2)c1C,5%,7%,·,·,·
COc1ccc(C(=O)n2c(N)nc3ccccc32)cc1OC,-2%,-1%,129%,-2%,-14%
CCc1cccc(NC(=O)CSc2ncc3c(n2)-c2ccccc2N(Cc2ccccc2C)S3(=O)=O)c1,-6%,26%,·,·,·
NC(=O)c1c(NC(=O)CN2CCCC2)sc2c1CCCC2,?,0%,46%,-2%,-1%
CCc1ccc(S(=O)(=O)/N=C2/C=C(Sc3ncn[nH]3)C(=O)c3ccccc32)cc1,?,0.32µM*,11%,?,?
S=c1[nH]nc(-c2ccccc2)n1/N=C/c1cccs1,11µM*,-10%,10%,?,-13%
O=C(/C=C/c1ccc(Br)o1)NCc1ccccc1,?,·,-2%,5%,-27%
c1ccc(-c2noc(C3CCCCC3)n2)nc1,3%,-4%,-7%,?,35µM*
